# MCF10A rerep – induces DNA re-replication in MCF 10a normal breast cells; hit rate 2.9% among 350,000; AID 624296; Potency, µM (doses to about 46.1 µM), for the others: at the highest dose activity, positive = re-replication, most hits filed as activators; MCF 10A DNA re-replication, Hoechst nuclear intensity, 48 h; further: potency means the concentration at half of the fitted maximal effect; % of control where 0% means no effect; nearly all actives have a fitted effect of over 50% in size
# ATXN2 expr inh – reduces ATXN2 reporter expression in HEK-293 cells; HEK-293 ATXN2-luciferase reporter, luminescence, 24 h; Potency, µM (doses to about 57 µM), without a hit: at the top dose activity change, negative = inhibition, hits mostly inhibitors; hit rate 0.72% among 360,000; AID 1745845; further: potency means the concentration at half of the fitted maximal effect; on the % scale 0 is the no-effect control and ±100 the full control effect; nearly all actives have a fitted effect of over 55% in size
#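 ATXN2-luciferase reporter cells (luciferase flanked by upstream and downstream ATXN2 gene portions) were treated 24 h at 37 °C with compounds at up to 57 uM. SteadyGlo luminescence gave expression; GF-AFC fluorescence gave viability.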
# IL-1B inflam inh – inhibitors of inflammasome signaling (IL-1 beta secretion); THP-1 LPS/ATP IL-1B secretion, AlphaLISA, 16 h; stronger effect = lower value; activity change, % at 57.5 µM; hit rate 4.7% among 360,000; AID 743279; in the data active means activity change below about -50%; inconclusive means mostly about -30% to -49%; further: on the % scale 0 is the no-effect control and ±100 the full control effect
#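 THP-1 cells pretreated 1 hr with compounds (up to 57.5 uM final), then stimulated with LPS (250 ng/mL final) plus ATP (1.25 mM final); secreted IL-1B measured by AlphaLISA after 16 hr, decreased signal indicating inhibition.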
# SW480 rereplic – DNA re-replication induction in SW480 cells; SW480 DNA re-replication, Hoechst DNA content imaging, 48 h; Potency, µM (highest dose often 46.1 µM), without a hit: top-dose re-replication activation, usual class: activators; hit rate 1.8% among 340,000; further: potency means the concentration at half of the fitted maximal effect; % of control where 0% means no effect; nearly all actives have a fitted effect of over 55% in size
#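 Cells (250 per well) received 23 nL compound or DMSO by pin tool and were kept 48 hr at 37 C, 5% CO2. Nuclei were then stained with Hoechst for 40 min and scanned for DNA content.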
# S2 tox – viability counter-screen for ATXN expression inhibitors | Potency, µM (titrated, usually from 56.7 µM), usual class: cytotoxic | S2 cells (HEK-293 line with an ATXN2-luciferase reporter) viability, CellTiter-Fluor protease fluorescence, 24 h | AID 651635 | hit rate 0.49% among 400,000; further: potency means the concentration at half of the fitted maximal effect; nearly all actives have a fitted effect of over 40% in size
# PINK1 expr mod – PINK1 expression modulation; Potency, µM (series often up to 76.6 µM), for the others: at the top dose activation (PINK1 increase), hits mostly activators; hit rate 0.2% among 410,000; PINK1 immunofluorescence, high-content cytometry, 24 h; active means well fitted activation curve with a large enough effect; inconclusive means small, poorly fitted or top-dose-only effect; cell line not stated here; further: potency means the concentration at half of the fitted maximal effect; % of control where 0% means no effect; nearly all actives have a fitted effect of over 65% in size
#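 Fluorescence from anti-PINK1 antibody, together with nuclear and cell stains, was scanned on a laser-scanning cytometer. Before staining, stable-line cells were incubated 24 hours with compounds at 5 concentrations; primary antibody 12 h at 10 degrees C.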
# The depositor's hits bear a star; i = inactive; ? = inconclusive; . = not tested or not shown; [ ] = remark or other dose. A selection: hits, their analogues and other compounds. The true share with any hit is near 7.1%. Unless noted, the call rests on the fitted dose curve; in most records, active means well fitted curve in the direction sought with a large enough effect; inconclusive means small, poorly fitted or top-dose-only effect, or another doubt; inactive means no such curve, though single readings can be large; an effect the other way counts as inactive or inconclusive.
SMILES,MCF10A rerep,ATXN2 expr inh,IL-1B inflam inh,SW480 rereplic,S2 tox,PINK1 expr mod
N#C/C(=C\c1ccc(Oc2ccc(C(F)(F)F)cc2[N+](=O)[O-])cc1)c1nc2ccccc2[nH]1,?,-24%,-13,?,i,9%
COc1cccc(CNc2ccc(S(N)(=O)=O)cc2)c1OCc1ccccc1F,17%,-19%,0,5%,i,-2%
O=C(Nc1ccc2nc(SCC(=O)N3CCOCC3)sc2c1)c1ccc(Cl)cc1,.,.,.,.,.,1%
CCOC(=O)c1ccc(NC(=S)NN2CCOCC2)cc1,23µM*,14%,15,-1%,i,0%
Cc1ccc(-c2cc(C(=O)Nc3cc([N+](=O)[O-])ccc3C)no2)cc1F,.,?,.,.,i,0%
O=S(=O)(c1ccc2c(c1)C(=NO)c1cc(S(=O)(=O)N3CCCCC3)ccc1-2)N1CCCCC1,2.1µM*,3.5µM*,-85*,12µM*,3.5µM*,11%
COc1ccc2nc(N/C(N)=N/C(=S)Nc3c(C)cccc3C)nc(C)c2c1,?,.,-63*,26%,?,12%
COc1ccc(Cl)c(Cn2c(NCCN)nc3c2c(=O)n(C)c(=O)n3C)c1,.,-9%,.,.,?,-1%
Cc1ccc(C(=O)NCCSC(C)(C)C)cc1[N+](=O)[O-],5%,42%,1,-2%,i,1%
CCCS(=O)(=O)c1c(S(=O)(=O)CCC)c2c(C)cccn2c1C(=O)N/N=C/c1cc(O)cc(O)c1,?,7.9µM*,81,6.5µM*,i,1%
Cc1ccnc(Nc2nc(-c3c(C)nc4sccn34)cs2)c1,?,.,-61*,-10%,.,.
O=C(/C=C/c1ccco1)N(Cc1ccccc1)C1CCS(=O)(=O)C1 (stereo unspecified),0%,0%,17,15µM*,i,2%
O=C(c1ccc2c(=O)n(Cc3ccc4c(c3)OCO4)c(=S)[nH]c2c1)N1CCCCC1,-3%,-27%,12,-9%,?,14µM*
Cc1ccc(NC(=S)N2CCn3cccc3C2c2cccnc2)cc1 (stereo unspecified),0%,-2%,-13,-2%,i,4%
COc1ccc(NS(=O)(=O)c2ccc(C(=O)N3CCCCCC3)cc2)cc1,?,?,-52*,19%,?,-3%
CCOc1ccc(N(CC(=O)NC2CCCC2)C(=O)CSc2nnc(COc3ccccc3)o2)cc1,0%,2%,-55*,0%,i,-3%[38.3 µM]
Cc1ccc(C)c(Cn2c3ccccc3c3cnn(CC(=O)NCC(C)c4ccccc4)c(=O)c32)c1 (stereo unspecified),.,-1%,.,.,i,7%
CN(C)CCN(C(=O)c1ccccc1Cl)c1nc2c(Cl)cccc2s1,?,-16%,-69*,?,i,?
CCc1ccc(Sc2cc(C(=O)O)c3ccccc3n2)cc1,.,.,.,.,.,-1%
CCN1CCN(c2ccc(Nc3cc(N(C)C(=O)Nc4c(Cl)c(OC)cc(OC)c4Cl)ncn3)cc2)CC1,.,-29%,.,.,.,.
O=C(NCc1cccnc1)/C(=C\c1ccc(-c2ccc(Br)cc2)o1)S(=O)(=O)c1ccccc1,7.3µM*,7.1µM*,-105*,15µM*,14µM*,-1%
CN(CC(=O)Nc1ccc(Cl)c(C(F)(F)F)c1)C(=O)Cc1ccsc1,24%,-23%,-89*,-1%,i,-1%
Cc1cc(C)c(NC(=O)CCC(=O)N2Cc3ccccc3Oc3ncccc32)c(C)c1,.,9%,.,.,i,2%
Cn1c(=O)c2c(nc(NCc3ccccc3)n2Cc2ccc(Cl)c(Cl)c2)n(C)c1=O,.,?,.,.,.,0%
O=C(NCc1cccnc1)c1ccc(COc2ccccc2Cl)cc1,5%,.,3,?,?,2%
SMILES,MCF10A rerep,ATXN2 expr inh,IL-1B inflam inh,SW480 rereplic,S2 tox,PINK1 expr mod
COc1ccc(C(=O)N2N=C(c3cccs3)CC2c2ccccc2O)cc1 (stereo unspecified),24%,0%,25,16µM*,?,-2%
Cc1ccccc1NC(=O)c1c(C)oc2ccc(O)c(CN3CCCC(C)C3)c12 (stereo unspecified),.,-32%,.,.,?,1%
c1ccc(CN2CCN(c3cnc4ccccc4n3)CC2)cc1,4%,.,22,-10%,i,-1%
Cc1cccc(-n2c3nc(=O)[nH]c(=O)c-3cc3cc([N+](=O)[O-])ccc32)c1,?,-14%,-101*,?,?,-3%
O=S(=O)(CCSc1nc2ccccc2s1)c1nc2ccccc2s1,?,?,-100*,?,16µM*,-3%
Cc1cc(-c2ccco2)c(C#N)c2nc3ccccc3n12,18µM*,0%,-12,9%,?,?
COC(=O)[C@]12CCCCC=C1N(Cc1ccc3c(c1)OCO3)C(=O)[C@H](CC(=O)NCc1cccc(C(F)(F)F)c1)C2,.,.,-18,.,.,.
O=[N+]([O-])c1ccc(S(=O)(=O)c2ccccc2)nc1,?,.,0,-13%,.,2%
CCOC(=O)c1ccc(NC(=O)CCc2nc(-c3ccc(C)cc3)no2)cc1,15µM*,0%,-69*,9%,i,7%[38.3 µM]
Cc1noc(C)c1CSc1nc2ccccc2c(=O)n1-c1ccccc1,7.3µM*,-3%,-6,13µM*,?,17%
CCN1C/C(=C\c2cccc([N+](=O)[O-])c2)C(=O)/C(=C/c2cccc([N+](=O)[O-])c2)C1,2.6µM*,3.5µM*,-104*,0.58µM*,4.5µM*,-2%
Cc1nc(Nc2ccc(Cl)cc2)cc(-c2ccccc2)n1,.,?,.,.,?,5%
CCc1ccc(NC(=O)c2sc3ncnc(N(C)C4CCCCC4)c3c2C)cc1,.,-10%,.,.,i,1%
O=C(Nc1ccc2c(c1)C(=O)NC2=O)c1ccc(Cl)s1,13%,-6%,-1,1%,i,-1%

# Screens (PubChem BioAssay)
